Measurements reported in ChEMBL document CHEMBL1961873, “Compounds: GSK PKIS; Assays: Nanosyn kinase panel” (2012).

Assays:
[1] = target: CDK3/Cyclin E (Homo sapiens) (UniProt P24864+Q00526); details: at 1 µM;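 note: each figure is a mean percent inhibition of the CDK3/cyclin E complex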
[2] = target: Cyclin-dependent kinase 4 (Homo sapiens) (UniProt P11802); details: at 0.1 µM
[3] = target: Cyclin-dependent kinase 4 (Homo sapiens) (UniProt P11802); details: at 1 µM
[4] = target: Cyclin-dependent kinase 5 (Homo sapiens) (UniProt Q00535); details: at 0.1 µM
Cyclin-dependent kinase 5 (Homo sapiens), sequence (Q00535 whole entry, looked up): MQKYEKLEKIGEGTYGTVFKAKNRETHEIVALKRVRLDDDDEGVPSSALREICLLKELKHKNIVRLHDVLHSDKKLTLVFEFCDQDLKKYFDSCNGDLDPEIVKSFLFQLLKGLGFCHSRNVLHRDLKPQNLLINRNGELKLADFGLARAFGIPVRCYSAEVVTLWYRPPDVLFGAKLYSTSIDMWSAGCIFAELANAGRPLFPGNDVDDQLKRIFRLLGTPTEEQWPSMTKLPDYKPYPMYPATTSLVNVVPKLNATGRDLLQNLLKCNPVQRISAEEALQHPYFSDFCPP

[5] = target: Cyclin-dependent kinase 5 (Homo sapiens) (UniProt Q00535); details: at 1 µM
[6] = target: Cyclin-dependent kinase 6 (Homo sapiens) (UniProt Q00534); details: at 0.1 µM
Cyclin-dependent kinase 6 (Homo sapiens), sequence (Q00534 whole entry): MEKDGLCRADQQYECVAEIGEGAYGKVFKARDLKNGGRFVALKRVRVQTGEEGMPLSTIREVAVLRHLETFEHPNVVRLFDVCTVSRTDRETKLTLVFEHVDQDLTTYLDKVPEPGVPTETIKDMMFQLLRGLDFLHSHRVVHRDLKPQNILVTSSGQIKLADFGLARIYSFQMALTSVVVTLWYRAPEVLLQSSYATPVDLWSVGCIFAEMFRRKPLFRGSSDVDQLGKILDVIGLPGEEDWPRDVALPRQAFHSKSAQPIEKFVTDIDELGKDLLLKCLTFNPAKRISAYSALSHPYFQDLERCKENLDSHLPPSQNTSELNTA

[7] = target: Cyclin-dependent kinase 6 (Homo sapiens) (UniProt Q00534); details: at 1 µM
[8] = target: Dual specificity protein kinase CLK2 (Homo sapiens) (UniProt P49760); details: at 0.1 µM
Dual specificity protein kinase CLK2 (Homo sapiens), sequence (P49760 whole entry, looked up): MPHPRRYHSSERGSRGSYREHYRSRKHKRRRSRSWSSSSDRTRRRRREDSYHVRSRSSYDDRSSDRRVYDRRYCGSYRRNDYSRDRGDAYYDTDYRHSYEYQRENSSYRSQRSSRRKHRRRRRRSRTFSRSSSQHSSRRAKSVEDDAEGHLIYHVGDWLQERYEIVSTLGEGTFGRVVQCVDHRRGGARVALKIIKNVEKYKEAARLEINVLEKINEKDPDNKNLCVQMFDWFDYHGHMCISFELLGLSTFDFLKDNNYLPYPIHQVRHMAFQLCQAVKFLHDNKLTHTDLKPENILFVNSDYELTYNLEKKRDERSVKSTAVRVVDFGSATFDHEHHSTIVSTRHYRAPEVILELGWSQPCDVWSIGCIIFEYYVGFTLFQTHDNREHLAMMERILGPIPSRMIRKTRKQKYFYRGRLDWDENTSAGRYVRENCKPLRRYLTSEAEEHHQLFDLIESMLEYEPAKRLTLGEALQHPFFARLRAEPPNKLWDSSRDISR

[9] = target: Dual specificity protein kinase CLK2 (Homo sapiens) (UniProt P49760); details: at 1 µM
[10] = target: Dual specificity protein kinase CLK3 (Homo sapiens) (UniProt P49761); details: at 0.1 µM
Dual specificity protein kinase CLK3 (Homo sapiens), sequence (P49761 whole entry, looked up): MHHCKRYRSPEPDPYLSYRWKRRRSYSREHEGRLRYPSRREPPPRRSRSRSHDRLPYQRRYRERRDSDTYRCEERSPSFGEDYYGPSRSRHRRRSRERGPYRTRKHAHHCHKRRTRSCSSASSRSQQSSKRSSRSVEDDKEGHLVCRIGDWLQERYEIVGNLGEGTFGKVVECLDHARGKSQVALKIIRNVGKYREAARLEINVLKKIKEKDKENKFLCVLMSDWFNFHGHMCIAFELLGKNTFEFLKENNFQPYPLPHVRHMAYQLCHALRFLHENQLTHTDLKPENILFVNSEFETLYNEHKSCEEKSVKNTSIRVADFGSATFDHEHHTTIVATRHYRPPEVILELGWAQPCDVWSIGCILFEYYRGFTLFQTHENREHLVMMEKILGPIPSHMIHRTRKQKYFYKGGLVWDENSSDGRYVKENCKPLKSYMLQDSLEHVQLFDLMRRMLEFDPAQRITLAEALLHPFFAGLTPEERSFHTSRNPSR

[11] = target: Dual specificity protein kinase CLK3 (Homo sapiens) (UniProt P49761); details: at 1 µM
[12] = target: Dual specificity tyrosine-phosphorylation-regulated kinase 1A (Homo sapiens) (UniProt Q13627); details: at 0.1 µM
[13] = target: Dual specificity tyrosine-phosphorylation-regulated kinase 1A (Homo sapiens) (UniProt Q13627); details: at 1 µM
[14] = target: Dual specificity tyrosine-phosphorylation-regulated kinase 1B (Homo sapiens) (UniProt Q9Y463); details: at 0.1 µM
Dual specificity tyrosine-phosphorylation-regulated kinase 1B (Homo sapiens), sequence (Q9Y463 whole entry, looked up): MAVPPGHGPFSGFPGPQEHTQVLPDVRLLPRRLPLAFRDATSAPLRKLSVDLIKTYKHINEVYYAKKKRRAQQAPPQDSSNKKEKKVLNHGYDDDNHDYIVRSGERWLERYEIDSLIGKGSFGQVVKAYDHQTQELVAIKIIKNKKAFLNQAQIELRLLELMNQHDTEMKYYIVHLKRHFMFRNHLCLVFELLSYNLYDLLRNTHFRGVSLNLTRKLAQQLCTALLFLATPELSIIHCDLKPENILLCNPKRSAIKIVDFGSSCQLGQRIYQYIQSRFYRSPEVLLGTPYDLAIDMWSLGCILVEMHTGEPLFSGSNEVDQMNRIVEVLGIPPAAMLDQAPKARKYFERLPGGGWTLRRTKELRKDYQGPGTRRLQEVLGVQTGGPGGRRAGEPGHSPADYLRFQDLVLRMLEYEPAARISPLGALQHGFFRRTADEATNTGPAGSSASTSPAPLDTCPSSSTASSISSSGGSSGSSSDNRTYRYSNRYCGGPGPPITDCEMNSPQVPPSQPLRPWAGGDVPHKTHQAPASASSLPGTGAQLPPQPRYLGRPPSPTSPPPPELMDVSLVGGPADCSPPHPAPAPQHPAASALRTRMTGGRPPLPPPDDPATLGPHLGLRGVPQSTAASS

[15] = target: Dual specificity tyrosine-phosphorylation-regulated kinase 1B (Homo sapiens) (UniProt Q9Y463); details: at 1 µM
[16] = target: T1, Dual specificity tyrosine-phosphorylation-regulated kinase 2 (Homo sapiens) (UniProt Q92630); details: at 0.1 µM
T1 sequence (whole entry): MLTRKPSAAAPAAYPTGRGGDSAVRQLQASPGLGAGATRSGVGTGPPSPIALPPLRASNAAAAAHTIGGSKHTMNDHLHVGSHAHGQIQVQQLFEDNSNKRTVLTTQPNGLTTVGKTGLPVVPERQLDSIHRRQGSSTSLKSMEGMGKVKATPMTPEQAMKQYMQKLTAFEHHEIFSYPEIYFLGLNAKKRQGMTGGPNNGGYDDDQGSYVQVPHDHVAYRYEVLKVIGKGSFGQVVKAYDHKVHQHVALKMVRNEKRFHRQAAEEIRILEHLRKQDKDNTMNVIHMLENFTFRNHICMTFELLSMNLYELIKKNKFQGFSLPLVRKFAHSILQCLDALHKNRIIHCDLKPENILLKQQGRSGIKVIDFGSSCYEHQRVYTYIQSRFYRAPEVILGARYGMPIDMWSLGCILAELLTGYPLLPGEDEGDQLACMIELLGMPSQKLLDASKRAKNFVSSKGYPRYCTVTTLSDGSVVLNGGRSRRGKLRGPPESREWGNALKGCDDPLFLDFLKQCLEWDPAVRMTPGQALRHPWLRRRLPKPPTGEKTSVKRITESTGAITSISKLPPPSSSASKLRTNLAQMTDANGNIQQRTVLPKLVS

[17] = target: T1, Dual specificity tyrosine-phosphorylation-regulated kinase 2 (Homo sapiens); details: at 1 µM
[18] = target: Glycogen synthase kinase-3 alpha (Homo sapiens) (UniProt P49840); details: at 0.1 µM
Glycogen synthase kinase-3 alpha (Homo sapiens), sequence (P49840 2-483 limits assumed): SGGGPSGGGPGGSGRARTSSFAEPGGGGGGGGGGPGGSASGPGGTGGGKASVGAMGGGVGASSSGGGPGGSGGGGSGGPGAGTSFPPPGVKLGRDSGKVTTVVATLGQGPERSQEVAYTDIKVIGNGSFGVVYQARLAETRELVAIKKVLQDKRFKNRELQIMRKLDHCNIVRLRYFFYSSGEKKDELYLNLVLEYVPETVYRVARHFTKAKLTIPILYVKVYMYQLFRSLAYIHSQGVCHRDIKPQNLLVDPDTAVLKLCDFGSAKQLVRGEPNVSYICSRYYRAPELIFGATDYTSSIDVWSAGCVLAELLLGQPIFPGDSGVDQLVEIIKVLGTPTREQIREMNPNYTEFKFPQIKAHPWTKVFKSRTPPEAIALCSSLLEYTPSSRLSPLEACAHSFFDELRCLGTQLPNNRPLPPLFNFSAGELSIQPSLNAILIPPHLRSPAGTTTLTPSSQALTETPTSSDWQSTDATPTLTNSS

[19] = target: Glycogen synthase kinase-3 alpha (Homo sapiens) (UniProt P49840); details: at 1 µM
[20] = target: Glycogen synthase kinase-3 beta (Homo sapiens) (UniProt P49841); details: at 0.1 µM;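 note: values are mean percent inhibition of GSK3B activity, from the GSK Published Kinase Inhibitor Set (PKIS) screening dataset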
Glycogen synthase kinase-3 beta (Homo sapiens), sequence (P49841 whole entry, looked up): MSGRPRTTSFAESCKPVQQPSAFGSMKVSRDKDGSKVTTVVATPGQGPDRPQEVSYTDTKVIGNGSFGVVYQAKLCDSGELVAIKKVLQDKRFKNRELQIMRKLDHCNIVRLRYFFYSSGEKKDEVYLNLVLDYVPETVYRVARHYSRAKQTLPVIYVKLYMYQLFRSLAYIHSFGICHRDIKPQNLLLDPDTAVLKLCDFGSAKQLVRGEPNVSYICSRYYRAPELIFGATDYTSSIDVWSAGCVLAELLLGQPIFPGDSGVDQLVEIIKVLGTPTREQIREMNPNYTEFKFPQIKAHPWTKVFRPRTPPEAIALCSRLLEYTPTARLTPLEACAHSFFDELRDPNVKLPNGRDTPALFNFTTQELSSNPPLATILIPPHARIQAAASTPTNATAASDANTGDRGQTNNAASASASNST

Cyclin-dependent kinase 4 (Homo sapiens), sequence (P11802 whole entry): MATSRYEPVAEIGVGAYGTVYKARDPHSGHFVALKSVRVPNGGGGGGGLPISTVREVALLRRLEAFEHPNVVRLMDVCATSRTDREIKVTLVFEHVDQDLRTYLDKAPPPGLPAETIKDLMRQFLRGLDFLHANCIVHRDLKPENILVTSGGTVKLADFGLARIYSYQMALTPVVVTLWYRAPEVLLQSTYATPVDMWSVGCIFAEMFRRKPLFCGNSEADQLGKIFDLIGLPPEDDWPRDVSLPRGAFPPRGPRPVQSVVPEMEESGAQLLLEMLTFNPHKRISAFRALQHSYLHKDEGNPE
CDK3/Cyclin E (Homo sapiens), sequence (P24864 whole entry, looked up): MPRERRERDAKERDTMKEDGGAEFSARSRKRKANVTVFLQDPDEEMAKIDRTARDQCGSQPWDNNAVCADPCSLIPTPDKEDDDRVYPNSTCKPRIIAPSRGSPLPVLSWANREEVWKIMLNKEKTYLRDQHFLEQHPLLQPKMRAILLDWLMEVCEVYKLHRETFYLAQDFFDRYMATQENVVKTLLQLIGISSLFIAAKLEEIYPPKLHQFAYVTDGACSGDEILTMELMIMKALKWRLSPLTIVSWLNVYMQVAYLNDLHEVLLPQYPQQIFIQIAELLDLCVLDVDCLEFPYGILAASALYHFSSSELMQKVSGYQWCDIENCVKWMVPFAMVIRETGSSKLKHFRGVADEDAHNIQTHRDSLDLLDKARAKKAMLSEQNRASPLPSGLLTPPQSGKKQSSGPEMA
CDK3/Cyclin E (Homo sapiens), sequence (Q00526 whole entry, looked up): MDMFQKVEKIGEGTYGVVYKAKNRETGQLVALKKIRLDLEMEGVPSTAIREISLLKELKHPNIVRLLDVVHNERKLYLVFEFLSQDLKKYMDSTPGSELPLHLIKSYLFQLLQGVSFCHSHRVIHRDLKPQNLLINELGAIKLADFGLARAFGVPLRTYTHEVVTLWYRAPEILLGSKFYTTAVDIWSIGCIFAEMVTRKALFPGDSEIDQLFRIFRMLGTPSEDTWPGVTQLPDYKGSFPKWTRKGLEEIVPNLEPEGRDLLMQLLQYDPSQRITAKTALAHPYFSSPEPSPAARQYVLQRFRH

| Compound | inhibition [1] [%] | inhibition [2] [%] | inhibition [3] [%] | inhibition [4] [%] | inhibition [5] [%] | inhibition [6] [%] | inhibition [7] [%] | inhibition [8] [%] | inhibition [9] [%] | inhibition [10] [%] | inhibition [11] [%] | inhibition [12] [%] | inhibition [13] [%] | inhibition [14] [%] | inhibition [15] [%] | inhibition [16] [%] | inhibition [17] [%] | inhibition [18] [%] | inhibition [19] [%] | inhibition [20] [%] |
| --- | --- | --- | --- | --- | --- | --- | --- | --- | --- | --- | --- | --- | --- | --- | --- | --- | --- | --- | --- | --- |
| CCn1c(-c2nonc2N)nc2cnc(Oc3cccc(NC(=O)c4ccc(OCCN5CCOCC5)cc4)c3)cc21 | -2.11 | 3.32 | 2.38 | -0.26 | 0.42 | -1.58 | -0.79 | -0.98 | -0.12 | 0.57 | 1.22 | 0.91 | 4.24 | 0.06 | 0.86 | 3.68 | 5.39 | 13.9 | 56.5 | 10.2 |
| CCn1c(-c2nonc2N)nc2c(C#CC(C)(C)O)nc(CN3CCCC3)cc21 | -0.95 | 1.6 | 2.5 | 1.06 | 2.14 | -8.94 | 0.66 | -0.92 | 1.46 | -1.6 | 0.53 | 1.08 | 2.47 | 0.74 | 2.39 | -1.68 | 0.64 | 5.1 | 21.6 | 4.97 |
| Nc1ncnc2occ(-c3ccc(NC(=O)Nc4cc(C(F)(F)F)cc(C(F)(F)F)c4)cc3)c12 | 7.22 | 1.55 | 2.23 | 0.25 | 1.52 | -0.28 | 3.73 | 0.31 | 2.87 | 0.61 | 1.36 | 0.09 | 2.4 | 0.19 | 1.76 | 1.71 | 2.18 | 1.22 | 5.65 | 1.08 |
| COc1cc(C=NNc2ncnc3c2cnn3-c2ccccc2)ccc1O | 12.7 | 3.09 | 18.6 | 4 | 24.5 | 4.2 | 21.7 | 3.39 | 9.02 | – | 9.46 | 4.3 | 28.8 | 1.97 | 11 | 5.08 | 23.7 | 47.7 | 79.2 | 41.6 |
| CC(C)=Cc1cccc2c1/C(=N/Nc1ccc(S(N)(=O)=O)cc1)C(=O)N2 | 99.1 | 34.3 | 68.9 | 39.7 | 73.3 | 63.6 | 91.4 | 1.69 | 7.38 | -6.71 | 1.83 | -1.42 | 2.34 | 0.57 | 5.61 | 0.58 | 2.29 | 13.8 | 53.5 | 7.42 |
| COc1ccc(-c2ccncc2)cc1C(N)=O | -1.43 | 3.41 | 3.66 | 0.56 | 1.7 | -5.08 | 0.48 | 0.6 | 2.96 | 2.01 | 0.61 | 3.91 | 6.95 | -1.51 | 2.44 | 3.8 | 9.87 | 3 | 4.53 | 2.89 |
